From PubChem BioAssay (NCATS)
Where “and” joins values, the source holds several entries; their conditions need not be identical. Identical values can stand only once. Results filed as inconclusive are left out. Calls of active or inactive are those of the source. Calls follow the shape of the dose curve; as a rule, active = well fitted inhibition curve with a large enough effect; inconclusive = small, poorly fitted or top-dose-only effect; inactive = flat fitted curve, though single readings scatter.

Tests used:
Experiment in all cases: Cytotoxic Profiling of Annotated Libraries Using Quantitative High-Throughput Screening (AID 1296008); also: nearly all actives have a fitted effect of over 60% in size
Details in all cases: Five cell lines viability, CellTiter-Glo ATP luminescence, 48-72 h; max response: stronger effect = lower value
CRL-7250 = normal cell line; test system: CRL-7250
Outline: (§1)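 Compounds were pin-transferred onto cells and incubated 48 or 72 hr at 37 degree Celsius, 95% humidity. CellTiter-Glo was added, plates sat 10 min at room temperature, then ATP-coupled luminescence was imaged as the viability read-out.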

HEK293 = test system: HEK293
Outline: as §1

HaCat = test system: HaCat
Outline: as §1

KB-3-1 = test system: KB-3-1
Outline: as §1
% is scaled to controls: 0 for no effect and ±100 for the full control effect; potency is read from the fitted curve at half-maximal effect.

CCOCCOC(=O)/C=C/c1ccc(OC)cc1
inactive: max response (CRL-7250) -7.76% | outcome (HEK293) | max response (HaCat) -19.2%

CCCCCCOc1cc2c(cc1N(C)c1ncc(C(=O)O)cn1)C(C)(C)CCC2(C)C
inactive: max response (CRL-7250) 4.99% | max response (HEK293) 3.1% | outcome (HaCat)

CC1OC(OC2C(OC3C(O[C@H]4CC[C@@]5(C)C(CC[C@]6(C)C5C(=O)C=C5C7CC(C)(C)CC(O)[C@]7(C)CC[C@]56C)C4(C)C)OC(C(=O)O)C(O)C3O)OCC(O)C2O)C(O)C(O)C1O (some centres not stated)
inactive: max response (CRL-7250) -0.894% | max response (HEK293) 2.13% | max response (HaCat) -1.72% | max response (KB-3-1) -2.68%

Cc1noc(=O)c2ccc(NC(=O)C(O)(CC(C)(C)c3cccc4c3OCC4)C(F)(F)F)cc12 (configuration not stated)
inactive: max response (CRL-7250) 3.52% | max response (HEK293) -10.8% | outcome (HaCat) | outcome (KB-3-1)

CCC(C(=O)O)c1ccc(N2Cc3ccccc3C2=O)cc1 (configuration not stated)
inactive: max response (CRL-7250) -5.22% | max response (HEK293) -2.44% | outcome (HaCat)

CN1CCN(c2ccc(C(=O)Nc3n[nH]c4ccc(Cc5cc(F)cc(F)c5)cc34)c(NC3CCOCC3)c2)CC1
active: Potency (CRL-7250) 20.9 µM | Potency (HEK293) 7.41 µM | Potency (HaCat) 18.4 µM and 14.8 µM

CC(=O)c1cc2c(cc1O)OC(C)(C)C=C2
inactive: outcome (CRL-7250) | max response (HEK293) 0.43% | max response (HaCat) -16.3% | outcome (KB-3-1)

Cc1cnc(NC(=O)Nc2cc(Br)c(C)cc2OCC2CNCCO2)cn1 (configuration not stated)
inactive: max response (HaCat) -19%
active: Potency (CRL-7250) 13 µM | Potency (HEK293) 1.3 µM | Potency (KB-3-1) 14.6 µM

NC1CCCCN(c2c(F)cc3c(=O)c(C(=O)O)cn(C4CC4)c3c2Cl)C1 (configuration not stated)
inactive: max response (CRL-7250) 3.42% | max response (HEK293) -12.1% | max response (HaCat) 0.186% | max response (KB-3-1) -4.74%
